Compounds without any hit were thinned out: in the full panel of roughly 83,000, 20% have a hit.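 A percent growth of 40 corresponds to 60% growth inhibition; 0 means no net growth; -100 means all cells died. Active threshold: below 10.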 Active and inactive are the calls of the source.
Tests used:
Assay in all cases: NCI-60 one-dose screen, 48 h (100 = growth as untreated, 0 = no growth, -100 = all killed)
Conditions in all cases: 10 µM unless noted
NCI-H23 lung = test system: NCI-H23 lung
NCI-H226 lung = test system: NCI-H226 lung
NCI-H322M lung = test system: NCI-H322M lung
HOP-62 NSCLC = test system: HOP-62 NSCLC
NCI-H460 lung = test system: NCI-H460 lung
HOP-92 NSCLC = test system: HOP-92 NSCLC
NCI-H522 lung = test system: NCI-H522 lung
A549/ATCC NSCLC = test system: A549/ATCC NSCLC
786-0 renal = test system: 786-0 renal
COLO 205 colon = test system: COLO 205 colon

Measured: growth

CC1=CC[C@@H]2CC[C@]3(C)[C@H](CC[C@@H]4[C@@]5(C)CCCNC(C)(C)[C@@H]5CC[C@]43C)[C@H]2[C@@H]1C
inactive: NCI-H23 lung 63.1% | NCI-H226 lung 107% | NCI-H322M lung 20.7% | HOP-62 NSCLC 105% | HOP-92 NSCLC 23.8% | NCI-H522 lung 96.1%
active: NCI-H460 lung -70.4% | A549/ATCC NSCLC -14% | 786-0 renal -72.5% | COLO 205 colon -93.5%

Clc1ccc(C2CC(c3cccc(Nc4ccncc4)c3)=NN2c2ccc(Cl)cc2)cc1 (stereo not given)
inactive: NCI-H23 lung 47.7% | NCI-H226 lung 91.9% | NCI-H322M lung 54.9% | HOP-92 NSCLC 46.3%
active: HOP-62 NSCLC -44.4% | NCI-H460 lung -81% | NCI-H522 lung -44% | A549/ATCC NSCLC 9.48% | 786-0 renal -71.7% | COLO 205 colon -61.5%

Clc1nc(Cl)c2ncn(CC3(Cn4cnc5c(Cl)nc(Cl)nc54)COC3)c2n1
active: NCI-H23 lung -70.2% | NCI-H226 lung -81.3% | NCI-H322M lung -100% | HOP-62 NSCLC -82.3% | NCI-H460 lung -65.5% | HOP-92 NSCLC -91.9% | NCI-H522 lung -89.1% | A549/ATCC NSCLC -77% | 786-0 renal -98.7% | COLO 205 colon -76.6%

O=S(=O)(NCCCNc1nccc(-c2c(-c3ccccc3)nc3occn23)n1)c1ccc(Cl)cc1
inactive: NCI-H23 lung 94.2% | NCI-H226 lung 75.3% | NCI-H322M lung 99.9% | HOP-62 NSCLC 95.1% | NCI-H460 lung 85% | HOP-92 NSCLC 93.8% | NCI-H522 lung 77.9% | A549/ATCC NSCLC 65.8% | 786-0 renal 82.5% | COLO 205 colon 69.1%

CC(=O)O[C@]1(C(C)=O)CC[C@H]2[C@@H]3C=C(Cl)C4=CC(=O)CC[C@]4(C)[C@H]3CC[C@@]21C
inactive: NCI-H23 lung 114% | NCI-H226 lung 94.4% | NCI-H322M lung 106% | HOP-62 NSCLC 106% | NCI-H460 lung 105% | HOP-92 NSCLC 96.7% | NCI-H522 lung 72.2% | A549/ATCC NSCLC 91.5% | 786-0 renal 99.4% | COLO 205 colon 133%

CCCc1cc2c(cc1Br)OCO2
inactive: NCI-H23 lung 96.2% | NCI-H226 lung 106% | NCI-H322M lung 108% | HOP-62 NSCLC 84% | NCI-H460 lung 106% | HOP-92 NSCLC 86.9% | NCI-H522 lung 87.9% | A549/ATCC NSCLC 80.7% | 786-0 renal 89.3% | COLO 205 colon 109%

S=c1[nH]cccc1-c1nnc2n1Nc1nc3ccc(Cl)cc3cc1CS2
inactive: NCI-H23 lung 92% | NCI-H226 lung 94.9% | NCI-H322M lung 103% | HOP-62 NSCLC 108% | NCI-H460 lung 102% | HOP-92 NSCLC 107% | NCI-H522 lung 82.6% | A549/ATCC NSCLC 107% | 786-0 renal 98.8% | COLO 205 colon 122%

Clc1ccc(N2N=C(c3cccc(Nc4ccncc4)c3)CC2c2ccccc2)cc1 (stereo not given)
inactive: NCI-H23 lung 92.6% | NCI-H226 lung 94.5% | NCI-H322M lung 92.7% | HOP-62 NSCLC 92.2% | NCI-H460 lung 98.9% | HOP-92 NSCLC 67.7% | NCI-H522 lung 80.4% | A549/ATCC NSCLC 93.9% | 786-0 renal 10.9% | COLO 205 colon 73.1%

COc1ccc(NS(=O)(=O)c2ccc(C)cc2)c([N+](=O)[O-])c1
inactive: NCI-H23 lung 96.6% | NCI-H226 lung 90.8% | NCI-H322M lung 94% | HOP-62 NSCLC 97.3% | NCI-H460 lung 106% | HOP-92 NSCLC 83.5% | NCI-H522 lung 87.9% | A549/ATCC NSCLC 99.7% | 786-0 renal 107% | COLO 205 colon 112%

Cc1cc2cc3cc(C)c(N)cc3[n+](C)c2cc1N
active: NCI-H23 lung 0.672% | NCI-H460 lung -14.5% | HOP-92 NSCLC -11.9% | NCI-H522 lung -4.5% | A549/ATCC NSCLC 3.82% | COLO 205 colon -46.5%
inactive: NCI-H226 lung 30.9% | NCI-H322M lung 28.4% | HOP-62 NSCLC 19.3% | 786-0 renal 14.7%

O=C(CN1CCOCC1)Nc1ccc2ncnc(Nc3ccc(Oc4cccc(F)c4)c(Cl)c3)c2c1
inactive: NCI-H23 lung 96.7% | NCI-H226 lung 89.8% | NCI-H322M lung 20.1% | HOP-62 NSCLC 84.9% | NCI-H460 lung 80.2% | HOP-92 NSCLC 67.4% | NCI-H522 lung 20.7% | A549/ATCC NSCLC 66.3% | 786-0 renal 74.3% | COLO 205 colon 91.7%

C=Cc1cc[n+](CCCCCCCCCCCC)cc1
inactive: NCI-H23 lung 102% | NCI-H226 lung 103% | NCI-H322M lung 114% | HOP-62 NSCLC 111% | NCI-H460 lung 98.3% | HOP-92 NSCLC 134% | NCI-H522 lung 110% | A549/ATCC NSCLC 103% | 786-0 renal 106% | COLO 205 colon 118%

Source: PubChem BioAssay (NCI)
